Hit rate of the full screen: of about 330,000 compounds, about 7,700 (2.3%) were called active. Inconclusive results (about 26%) are left out. The full list was thinned out, with actives kept by preference. Unmarked numbers belong to inactive results. Calls come from the whole dose curve; as a rule, active = well fitted inhibition curve with a large enough effect; inconclusive = small, poorly fitted or top-dose-only effect, or effect the other way; inactive = flat fitted curve, though single readings scatter.
% is set by controls: 0 for no effect and ±100 for the full control effect; potency is the fitted concentration of half-maximal effect.

The assay can be described thus: qHTS screen for small molecules that inhibit ELG1-dependent DNA repair in human embryonic kidney (HEK293T) cells expressing luciferase-tagged ELG1. Note: nearly all actives have a fitted effect of over 55% in size. The note with it: HEK293T ELG1-luciferase reporter, luminescence, 16 h, DNA damage induced by 5-fluorouridine; series mostly up to 46.1 µM; activity change, negative = inhibition: at the top concentration. A digest of the protocol: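 Step one: seed 2,000 cells per well. Step two: pin-transfer compound or DMSO alongside 5-fluorouridine. Step three: incubate 16 hr, 37 °C, 5% CO2. Step four: add ONE-Glo, wait 30 min, read luminescence.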
A general note: qHTS replaces the single test concentration by a dilution series.
On to `COc1ccc(NC(=O)CN(Cc2ccccc2)S(C)(=O)=O)cc1OC`, for which the “activity change, negative = inhibition” value is 0.322%.
On the same count and under the same terms, as for `Cc1[nH]c2ccccc2c1C(=O)COC(=O)C(C)C`, the figure is 13.3%.
For `Cc1ccc(CNC(=O)Cn2cnc3c(NCc4ccccc4)ncnc32)o1`, the “activity change, negative = inhibition” value was -20.6%.
Same read-out and setting: the same measure for `Cc1ccc(S(=O)(=O)NC[C@H]2O[C@@H](n3cnc4c(N)ncnc43)[C@H](O)[C@@H]2O)s1`: 1.49%.
Regarding `Cc1ccc(C)c(N2CCN(C(=O)CCCn3c(=O)c4cccn4c4cccnc43)CC2)c1`, the Potency is 18.3 µM (active).
In the case of `c1coc(CNc2ncnc3ccccc23)c1`, the “activity change, negative = inhibition” value was 9.04%.
The same measure, in the same setting: the same measure for `O=C(CN1C(=O)CCC1=O)Nc1ccc(S(=O)(=O)N2CCOCC2)cc1`: 14%.
The same measure, in the same setting: as for `Cc1noc(C)c1S(=O)(=O)N(C)C[C@H]1Oc2ccc(NC(=O)C3CC3)cc2C(=O)N([C@H](C)CO)C[C@@H]1C`, the figure is 0.566%.
Take `CCOCCCN(C)C1CCN(C(=O)c2oc3ccccc3c2NC(=O)COc2cccc(C)c2)CC1`: the “activity change, negative = inhibition” value is -22.3%.
As to `Cc1c(C(=O)N2CCCC2)c(S(=O)(=O)NCC(C)c2ccccc2)c(C)n1C` (configuration not stated), the “activity change, negative = inhibition” value was 21.9%.
On to `O=C(CN(c1ccc2c(c1)OCCO2)S(=O)(=O)c1ccccc1)Nc1ccc2c(c1)OCO2`, for which the Potency is 9.2 µM (active).
Turning to `O=C(Cn1cnc2ccccc2c1=O)NCC1COc2ccccc2O1` (configuration not stated), the “activity change, negative = inhibition” value was -0.196%.
`Cc1cccc(C)c1NC(=O)COC(=O)c1c(C)nn(-c2ccccc2)c1C`: the “activity change, negative = inhibition” value was -24.2%.
As for `O=C(CCNC(=O)c1ccccc1Cl)NN=Cc1ccco1`, the “activity change, negative = inhibition” value was 2.44%.
Turning to `COc1ccc(OC)c(NC(=O)COC(=O)Cc2ccsc2)c1`, the “activity change, negative = inhibition” value was -0.0729%.
Consider `O=C(Nc1ccc(N2CCOCC2)cc1)c1cccc(S(=O)(=O)N2CCOCC2)c1`, for which the “activity change, negative = inhibition” value was -1.34%.
With `Cc1ccc(N(Cc2ccc(C(=O)Nc3ccccc3C(=O)NCc3ccco3)cc2)S(C)(=O)=O)cc1C`, the Potency is 4.61 µM (active).
For the compound `CCCCNC(=O)c1ccccc1NC(=O)C1=C(C)OCCS1`, the “activity change, negative = inhibition” value was 1.59%.
Turning to `Cc1ccc(NC(=O)CCC(=O)N2CCC(c3ccccc3)=N2)cc1S(=O)(=O)N1CCCCC1`, the “activity change, negative = inhibition” value was 18.5%.
Regarding `c1ccc(-c2cc3c(NCC4COc5ccccc5O4)ncnc3s2)cc1` (configuration not stated), the Potency is 20.6 µM (active).
Consider `COC(=O)c1c(NC(=O)C2CC(C)=C(C)CC2C(=O)O)sc2c1CCCCC2` (configuration not stated), for which the “activity change, negative = inhibition” value is -0.0644%.
The same measure, in the same setting: the same measure for `O=C(CNC(=O)c1cccs1)N/N=C/c1cccc(Br)c1`: 5.85%; for `CCn1c2ccccc2c2cc(NC(=O)COC(=O)c3cc(S(=O)(=O)N4CCCCC4)ccc3Cl)ccc21`: 18.2%.
Consider `O=C(COC(=O)CN1C(=O)C2CCCCC2C1=O)Nc1ccc(F)c(F)c1F` (configuration not stated), for which the “activity change, negative = inhibition” value is 0%.
The same measure, in the same setting: as for `COc1cccc(CNC(=O)C(=O)NCCC2CCCCN2S(=O)(=O)c2ccc(C)cc2)c1` (configuration not stated), the figure is -29.2%.
With `O=C(Nc1cc(Cl)cc(Cl)c1)C(NCCCO)c1ccccc1` (configuration not stated), the “activity change, negative = inhibition” value was -4%.
`CSCc1nnc(NC(=O)c2ccc(S(=O)(=O)N3CCCCC3C)cc2)o1` (configuration not stated): the Potency was 20.6 µM (active).
`CCOc1ccc(CN2CCN(Cc3c[nH]c4ccccc34)CC2)cc1`: the Potency is 13 µM (active).
Turning to `CC1Oc2ccccc2N(Cc2cccnc2)C1=O` (configuration not stated), the “activity change, negative = inhibition” value is 3.27%.
On the same count and under the same terms, as for `COc1ccc(NC(C)=O)cc1NC(=O)CN1CCN(c2ccccn2)CC1`, the figure is 9.16%; as for `CC(C)(C)OC(=O)Nc1ccc([C@@H](NC(=O)OC(C)(C)C)C(=O)OC(C)(C)C)cc1`, 6.05%.
`O=C(Nc1cccc(Cl)c1)C1CCCN(c2cnccn2)C1` (configuration not stated): the “activity change, negative = inhibition” value was 15.8%.
For `CC(=O)Nc1ccc(-c2csc(NC(=O)Nc3ccccc3)n2)cc1`, the Potency was 7.3 µM (active).
With `O=C(Nc1ccccc1N1CCOCC1)c1ccc(OCc2cscn2)cc1`, the “activity change, negative = inhibition” value is -20.9%.
Still for that read-out and setting: as for `CC1CC(C)CN(S(=O)(=O)c2ccc(C(=O)NN3CCOCC3)cc2)C1` (configuration not stated), the figure is 7.51%.
As to `COc1ccc(Cc2nnc(N/N=C/c3ccccc3O)[nH]c2=O)cc1OC`, the Potency is 4.11 µM (active).
`CC(C)CCn1cnc2c1c(=O)n(CC(=O)NC(N)=O)c(=O)n2Cc1ccccc1`: the “activity change, negative = inhibition” value was 0.175%.
Turning to `COc1ccc(NS(=O)(=O)c2ccc(Oc3c(C#N)cccc3C#N)cc2)cc1`, the Potency was 2.31 µM (active).
For `O=c1c2cc(Br)ccc2nc(-c2cccc(Cl)c2)n1O`, the Potency was 18.3 µM (active).
`CCOc1ccc(NC(=O)CSc2nc3ccccc3c(=O)n2Cc2cccs2)cc1`: the “activity change, negative = inhibition” value was 21%.
Still for that read-out and setting: as for `CCCSc1nc2sc3c(c2c(=O)n1-c1ccc(OC)cc1)CCN(C)C3`, the figure is -16%; as for `CCn1ccnc1CN(C)C(=O)c1cc(COc2ccc(-n3cncn3)cc2)on1`, 1.51%.
`COc1ccccc1NS(=O)(=O)c1ccc(C)c(C(=O)NCC(c2ccco2)N(C)C)c1` (configuration not stated): the “activity change, negative = inhibition” value is 7.5%.
On the same count and under the same terms, as for `CCN(CC)S(=O)(=O)c1ccc(CNC(=O)CN2C(=O)NC3(CCc4ccccc43)C2=O)cc1` (configuration not stated), the figure is 3.44%.
Same read-out and setting: the same measure for `CC1CC(C)CN(CCCNC(=O)c2csc3c2CCCCC3)C1` (configuration not stated): -3.73%; for `CC(OC(=O)CCCc1c[nH]c2ccccc12)C(=O)Nc1ccc(S(N)(=O)=O)cc1` (configuration not stated): 3.33%; for `O=C(COc1ccc(S(=O)(=O)Nc2cccc(C(F)(F)F)c2)cc1)N1CCOCC1`: -4.33%.
Still for that read-out and setting: as for `Cc1nc2cc(C(F)(F)F)ccc2n1CCNc1nc(-c2cc(Cl)c(N)c(Cl)c2)cs1`, the figure is -16%.
Turning to `Cc1cccc(-c2nc3ccccc3c(=O)n2NC(=O)Cc2ccc(Cl)cc2)c1`, the “activity change, negative = inhibition” value was 16.5%.
Still for that read-out and setting: the same measure for `Cc1cc(C)c2nc(N(CCN(C)C)C(=O)/C=C/c3cccs3)sc2c1`: -3.07%; for `O=C(COC(=O)c1ccc(O)cc1O)c1ccc2c(c1)OCCO2`: 0%.
As for `CCCCN(CCCC)CCCNC(=O)CN1C(=O)COc2ccc(S(=O)(=O)N3CCC(C)CC3)cc21`, the “activity change, negative = inhibition” value is 11.5%.
Still for that read-out and setting: as for `COc1ccccc1-c1nnc2n1N=C(c1ccc(OC(F)F)c(OCC3CC3)c1)CS2`, the figure is 8.85%.
On the same count and under the same terms, as for `O=C(CSc1nnc(COc2ccc(Cl)cc2)n1Cc1ccco1)N1CCNC1=O`, the figure is -1.34%.
`O=C(CSc1ccccn1)N1CCN(S(=O)(=O)c2ccc(Cl)cc2)CC1`: the “activity change, negative = inhibition” value was 2.63%.
Take `Cc1cc(C(=O)OCC(=O)N2c3ccccc3NC(=O)C2(C)C)c(C)n1-c1ccccc1`: the Potency is 29.1 µM (active).
Take `COc1ccccc1C(=O)Nc1ccc(C)c(S(=O)(=O)N2CCCCC2)c1`: the Potency was 4.11 µM (active).
`Cc1cccc(CSc2nc3c(c(=O)n2C)SCC3)c1`: the Potency is 14.6 µM (active).
For the compound `CC(C)c1ccc(Cc2nnc(NCCCO)[nH]c2=O)cc1`, the “activity change, negative = inhibition” value was -0.109%.
The same measure, in the same setting: the same measure for `COc1cc(C(=S)NCc2ccccc2)cc(Br)c1O`: -1.45%.
Turning to `CCOC(=O)N1CCN(Cc2nc3c(c(=O)n(C)c(=O)n3C)n2Cc2ccccc2)CC1`, the Potency is 10.3 µM (active).
Regarding `CCCNS(=O)(=O)c1ccc(CCC(=O)N2CCCC2)cc1`, the “activity change, negative = inhibition” value is -1.71%.

The values are drawn from PubChem BioAssay AID504467 (National Center for Advancing Translational Sciences (NCATS), 2011).
